{"source": "PubChem BioAssay (EPA / NIEHS)", "note": "Active and inactive are the calls of the source. Rule for the calls: active = hit-call score of the fitted dose curve at least 0.9, where 1 is the maximum; inactive = score below 0.9."}
{"read-out": "CYP2C8 (gene 1558)", "experiment": "LTEA_HepaRG_CYP2C8: Life Technologies and Expression Analysis (LTEA) Assay for CYP2C8 using HepaRG (AID 2283483)", "details": "mRNA level, 48 h; actives raise or lower the signal", "in_short": "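This is a transcriptional endpoint in HepaRG cultures: 48 h exposure, highest concentration 100 uM. CYP2C8 mRNA is quantified by TaqMan qRT-PCR.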"}
{"smiles": "Nc1ccc(C(=O)O)cc1", "outcome": "inactive"}
{"smiles": "Cc1ccc([N+](=O)[O-])cc1N", "outcome": "inactive"}
{"smiles": "C1CNCCN1", "outcome": "inactive"}
{"read-out": "CYP2C9 (gene 1559)", "experiment": "LTEA_HepaRG_CYP2C9: Life Technologies and Expression Analysis (LTEA) Assay for CYP2C9 using HepaRG (AID 2283484)", "details": "mRNA level, 48 h; actives raise or lower the signal", "in_short": "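Eight-point concentration-response (highest 100 uM, half-log dilutions) in HepaRG cells for 48 h; CYP2C9 expression by qRT-PCR normalized to ACTB, GAPDH, POLR2A. Bidirectional fit, DMSO baseline.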"}
{"smiles": "Nc1ccc(C(=O)O)cc1", "outcome": "inactive"}
{"smiles": "Cc1ccc([N+](=O)[O-])cc1N", "outcome": "inactive"}
{"smiles": "C1CNCCN1", "outcome": "inactive"}
{"read-out": "CYP2E1 (gene 1571)", "experiment": "LTEA_HepaRG_CYP2E1: Life Technologies and Expression Analysis (LTEA) Assay for CYP2E1 using HepaRG (AID 2283485)", "details": "mRNA level, 48 h; actives raise or lower the signal", "in_short": "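CYP2E1 transcript was measured by TaqMan qRT-PCR in human HepaRG cultures after 48 h chemical exposure (top 100 uM, half-log steps, 0.5% DMSO vehicle). Housekeeping-gene normalization; gain or loss fitted relative to DMSO baseline.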"}
{"smiles": "Nc1ccc(C(=O)O)cc1", "outcome": "inactive"}
{"smiles": "Cc1ccc([N+](=O)[O-])cc1N", "AC50": "32.4 µM (active)"}
{"smiles": "C1CNCCN1", "outcome": "inactive"}
